For 96 molecules, inhibition results are on record in PubChem BioAssay AID1852 (Sanford-Burnham Center for Chemical Genomics, 2009).

In all, about 2,500 compounds went through this assay and about 1,100 (44%) were called active. So high a share suggests a set chosen from earlier hits. The list shows a part of the results. A number with no mark means an inactive call.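 Rule for the calls: active = inhibition above 50% at 4 µM in the single-point screen; inactive = inhibition of 50% or less.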

This experiment can be described thus: blockers of TNF-a NF-kB luciferase induction – cell-based, HEK293T NF-kB-Luc, luminescence, selectivity assay for NOD1/NOD2 signaling inhibitor project, primary screen (AID 1852). The conditions noted are these: TNF-a induced, 14 h, at 4 µM, hits give high values.
As to `CC(=O)NCCC(=O)N1CCc2c([nH]c3ccccc23)C1c1cccc(Cl)c1` (stereo unspecified), the inhibition was 6.2%. Under `O=[N+]([O-])c1ccc(NC(=S)NCCc2ccc(Cl)cc2)cc1` stands 87.9% (active). Under `Cc1ccc(OC(F)F)c(NC(=O)Nc2cccc(C(F)(F)F)c2)c1` stands 8.9%. Consider `O=C(CCl)N=c1sccn1Cc1cccc2ccccc12`, for which the inhibition was 44.1%. Under `Cn1c(=O)c(C#N)c(-c2ccc(F)cc2)c2cc(C(=O)c3cc(Cl)cc(Cl)c3O)cnc21` stands 95.8% (active); under `CCN1/C(=C\c2ccc3ccccc3[n+]2CC)Sc2cc(C)ccc21`, 55.6% (active); under `S=C(N/N=C/c1ccc2ncccc2c1)Nc1cccnc1`, 29.3%. Under `C/C(=N\NC(=O)C(C)Oc1ccc([N+](=O)[O-])cc1)c1ccccn1` (stereo unspecified) stands 103% (active); under `CCN1CCN(S(=O)(=O)c2ccc(Cl)c(C(=O)Nc3cc(Cl)ccc3N3CCOCC3)c2)CC1`, 28.9%. Under `Cc1ccc(SCc2cc(=O)[nH]c(SCC(=O)Nc3cc(Cl)ccc3Cl)n2)cc1` stands 28.1%; under `CCCOC(=O)c1ccc(Oc2cn[nH]c2-c2ccc(O)cc2O)cc1`, 17.1%. On to `C/C(=N\NC(=O)c1nnn(-c2nonc2N)c1-c1ccccc1)c1ccccc1O`, for which the inhibition was 93.1% (active). Under `O=C(c1cc(COc2cccc3cnccc23)on1)N1CCC(c2ccccc2Cl)C1` (stereo unspecified) stands 72.7% (active); under `Cc1cc(N2CCOCC2)c2c(N)c(Br)cc(C)c2n1`, 80.6% (active). With `COc1ccc(Nc2nc(N)nc(CCl)n2)cc1`, the inhibition was 23.2%.

For `CC(C)Cc1ccc(C(C)C(=O)Nc2cccnc2)cc1` (stereo unspecified), the inhibition was 22.5%. Consider `COc1ccc(-c2nn(-c3ccccc3)cc2/C=N/NC(=O)c2ccc(Br)o2)cc1`, for which the inhibition was 94.1% (active).

Turning to `COC(=O)c1scc(S(=O)(=O)C(C)C)c1N/N=C(\C#N)C(=O)c1ccc(Cl)cc1`, the inhibition is 27.4%. Under `Cc1cc(-c2ccc(C)c(S(=O)(=O)N3CCN(c4ccc([N+](=O)[O-])cc4)CC3)c2)on1` stands 16.8%; under `COc1ccccc1Nc1nc(-c2sc(NC(=O)c3ccco3)nc2C)cs1`, 82.3% (active). Under `O=[N+]([O-])c1ccc(N/N=C/c2sc(N3CCOCC3)nc2-c2ccccc2)c(S(=O)(=O)Nc2ccc(Cl)cc2)c1` stands 60.9% (active); under `COc1cccc(NC(=O)Nc2nc(-c3ccc(OC)c(OC)c3)cs2)c1`, 100% (active); under `Cn1c(/C=C/c2ccc(Cl)cc2)c([N+](=O)[O-])c(=O)n(C)c1=O`, 18.7%. With `CCC(=O)NC(c1ccc(C)cc1)c1cc([N+](=O)[O-])c2cccnc2c1O` (stereo unspecified), the inhibition was 84.6% (active). For the molecule `CC(=O)Oc1c(C)cc(Cl)cc1C(=O)Nc1ccc([N+](=O)[O-])cc1Cl`, the inhibition is 98.1% (active).

Regarding `COc1ccc(Cc2noc(CN3CCN(Cc4cccc(Cl)c4)CC3)n2)cc1OC`, the inhibition was 35.8%. Under `Cc1nc(CN(C)C(=O)c2cc(COc3ccc4ncccc4c3)on2)cs1` stands 27.2%. Consider `CCc1ccc(CN(C)C(=O)c2cc(COc3cccc4cnccc34)on2)cc1`, for which the inhibition was 80% (active).

Regarding `COc1cccc(CN(C)C(=O)c2cc(COc3ccc4ncccc4c3)on2)c1`, the inhibition is 56.4% (active). Under `Cc1ccc(Cc2c(C)c(C#N)c3[nH]c4ccccc4n3c2=O)cc1` stands 74.6% (active); under `COc1ccc(C(=O)O/N=C(\N)c2ccc(Br)cc2)cc1`, -10.5%.

For `CSc1ccccc1OCc1cc(C(=O)N2CCC(c3ccncc3)CC2)no1`, the inhibition was 29.9%. Under `O=C(O)c1ccc(N/N=C/c2ccc3nccnc3c2)cc1` stands 48.6%; under `CCOC(=O)c1ccc(NC(=O)C2CCCN(S(=O)(=O)c3ccc(F)cc3)C2)cc1` (stereo unspecified), -6.1%. Under `CC(=O)NC(c1cccs1)c1cc([N+](=O)[O-])c2cccnc2c1O` (stereo unspecified) stands 105% (active); under `S=c1[nH]nc(C2CCCCC2)n1/N=C/c1ccncc1`, 82.9% (active).

For the molecule `O=C(Nc1ccc2nn(-c3ccccc3)nc2c1)c1ccc2c(c1)OCCO2`, the inhibition is 31.9%. Regarding `CCN1CCN(S(=O)(=O)c2c(C)cc(C)cc2C)CC1`, the inhibition was 54.2% (active).

On to `CCN(CC)S(=O)(=O)c1ccc2[nH]cc(C(=O)NCCC3=CCCCC3)c(=O)c2c1`, for which the inhibition was 38.4%. Under `CC1(c2ccccc2)CC(C)(C)N2C(=O)/C(=C3\SC(=S)NC3=O)c3cccc1c32` (stereo unspecified) stands 84.3% (active); under `CCOc1cccc(-c2c(C(=O)N/N=C(\C)c3ccccn3)nnn2-c2nonc2N)c1`, 66.7% (active). In the case of `COc1ccccc1C(=O)Nc1nc(-c2ccc(S(=O)(=O)N3CCOCC3)cc2)cs1`, the inhibition was 99.6% (active). Under `CCOC(=O)c1ccc(NC(=O)c2sc3nc(N4CCOCC4)c4c(c3c2N)CCCC4)cc1` stands -98.3%; under `O=c1[nH]c(-c2ccccn2)nc2sc(-c3ccccc3)cc12`, 97.3% (active); under `COc1cccc(N=Nc2ccc(O)c3ncccc23)c1`, 61% (active). Under `CS(=O)(=O)c1ccc2nc(NC(=O)c3cccc(NS(=O)(=O)c4ccc(F)c(F)c4)c3)sc2c1` stands -0.8%; under `Cc1cccc(/C=C(\c2nc3ccccc3[nH]2)S(=O)(=O)c2ccccc2)c1`, 82.2% (active); under `CC(C)(C)c1ccc(-n2ncc3c2CCCC3NC(=O)C2(C(N)=O)CC2)cc1` (stereo unspecified), 61.3% (active). As for `O=C(/C=C/c1ccc([N+](=O)[O-])s1)N1CCN(c2ccccc2)CC1`, the inhibition is 10.5%. Regarding `CCOc1cc(/C=C2\CN(C)C/C(=C\c3ccc(O)c(OCC)c3)C2=O)ccc1O`, the inhibition is 65.5% (active).

`COc1ccc(/C=C2\Sc3ccc(C(=O)N4CCN(Cc5ccccc5)CC4)cc3N(C)C2=O)cc1OC`: the inhibition is 59.1% (active). Turning to `Oc1[nH]c2ccccc2c1N=Nc1nc(Nc2ccccc2)nc(N2CCOCC2)n1`, the inhibition was 12.6%.

For `CC(=O)N1c2ccc(S(=O)(=O)N3CCC(C(=O)Nc4cccc(C)n4)CC3)cc2CC1C` (stereo unspecified), the inhibition was 40.5%. Under `CCCNC(=O)COC(=O)c1ccccc1C(=O)c1ccc(Cl)c([N+](=O)[O-])c1` stands 65.9% (active). Under `CC1CCc2c(sc(NC(=O)/C=C/c3cccs3)c2C(=O)O)C1` (stereo unspecified) stands 31.1%; under `O=C(c1cc(COc2cccc3cnccc23)on1)N1CCCC(CCCO)C1` (stereo unspecified), 61.6% (active). Regarding `Cc1ccc(NC(=O)Nc2nnc(-c3ccncc3)s2)cc1C`, the inhibition was 43.3%.

Turning to `Cc1cc(/C=C2\SC(=S)N(C)C2=O)c(C)n1-c1cccc(O)c1`, the inhibition is -111%. Under `COc1cc(/C=C2/C(=O)NN(c3ccc(Cl)cc3)C2=O)cc(OC)c1O` stands 9.3%; under `CCOC(=O)C1CCN(S(=O)(=O)c2ccc3c(c2)N(C(C)=O)CC(C)S3)CC1` (stereo unspecified), 5.4%. Take `O=C(CCCN1C(=O)/C(=C/c2ccccc2Cl)SC1=S)NNC(=O)c1ccc(Cl)cc1`: the inhibition was 76.9% (active). Under `O=C(c1[nH]ncc1-c1cccc(Br)c1)C1CO1` (stereo unspecified) stands 33.6%.

On to `CC(=O)N(Cc1ccc(F)cc1)C1=C(NCc2ccccc2)C(=O)c2ccccc2C1=O`, for which the inhibition was 91.2% (active).

With `Cc1cc(C)cc(OCC(=O)Nc2nc3ccc([N+](=O)[O-])cc3s2)c1`, the inhibition was 13.3%. Under `Oc1ccc(CCNc2ncnc3ccc(Cl)cc23)cc1` stands 86.6% (active); under `N#Cc1ccc(NC(=O)Nc2ccc(Cl)cc2)cc1`, 22.5%. Under `Cc1cc(C(=O)CSc2nnc(-c3cccs3)o2)c(C)n1-c1ccccc1` stands 53.4% (active). `Cc1ccc(N=Nc2ccc(O)c3ncccc23)cc1`: the inhibition is 96.9% (active). Under `O=C(CN1CCN(CCC(=O)Nc2ccccc2F)CC1)Nc1ccc(Cl)cc1` stands 2%; under `O=C(CCl)N1N=C(c2ccco2)CC1c1ccco1` (stereo unspecified), 58.9% (active). For the molecule `Cn1c(=O)c2c(nc(Oc3ccc4ccccc4c3)n2C)n(C)c1=O`, the inhibition was 40.5%. Under `COc1cc(Cl)c(C)cc1NC(=O)CN(C)Cc1cccc(OC)c1OC` stands 57.5% (active); under `Cn1c(=O)c(C(=O)CCl)c(N)n(Cc2ccccc2)c1=O`, 72.4% (active); under `COc1ccccc1CN(C)C(=O)c1cc(-c2cc(OC)c(OC)c(OC)c2)nc2ccccc12`, 20.3%.

In the case of `O=C(Nc1cccc(Br)c1)c1ccc(Cl)c(S(=O)(=O)N2CCOCC2)c1`, the inhibition is 45.4%.

Regarding `O=C(Nc1nc2ccccc2[nH]1)c1cc(F)cc(F)c1`, the inhibition was 80.3% (active). Under `Cc1sc2nc(SCc3ccc(C(=O)O)cc3)n(Cc3ccco3)c(=O)c2c1C` stands 74.6% (active); under `Cc1cccc(CN2CCN(C(=O)CCl)CC2)c1`, 36%. Under `Cc1cccc(-n2[nH]c3c4c(ccc3c2=O)C(=O)c2ccccc2C4=O)c1` stands 37.6%; under `O=S(=O)(Nc1nc2ccccc2[nH]1)c1ccccc1`, 34.8%; under `Cc1nc(SCC(=O)Nc2nc3ccccc3s2)c(C#N)c(C)c1C`, 61.7% (active). Under `Cc1ccc(-c2csc(=Nc3cccnc3)n2CCCn2ccnc2)cc1C` stands 94.3% (active); under `CC(=O)N1CCCc2cc(S(=O)(=O)N3CCCC(C(=O)N4CCN(c5cccc(Cl)c5)CC4)C3)ccc21` (stereo unspecified), 57.4% (active); under `Cc1ccc(S(=O)(=O)NCc2ccc(C(=O)N3CCN(c4ccc([N+](=O)[O-])cc4)CC3)cc2)cc1`, 43.8%.

Take `CC1=CC(C)(C)Nc2ccc(OC(=O)CN3C(=O)C4CCCCC4C3=O)cc21` (stereo unspecified): the inhibition is 42.7%. Under `Cc1ccc(CN2CCN(C(=O)c3cccc4ccccc34)CC2)cc1` stands 12.3%; under `Cc1cccc(Cc2cnc(N3C(=N)SC(C)C3=O)s2)c1` (stereo unspecified), 100% (active).

Take `CC(C)COc1ccc(C(=O)Nc2sc3c(c2C(=O)O)CC(C)(C)OC3)cc1`: the inhibition is 35.4%. `O=C(NCc1ccccc1)c1ccc(C2SCC(=O)N2Cc2ccccc2)cc1` (stereo unspecified): the inhibition is 33.1%.

For the molecule `COc1ccc(N2CCN(c3cc(=O)n(Cc4ccc(F)cc4)c(=O)[nH]3)CC2)cc1`, the inhibition was 6.1%. Under `Cc1ccc(O)c(N=Cc2cc(Cc3ccccc3)cc([N+](=O)[O-])c2O)c1` stands -1.6%; under `Nc1ncc(Br)cc1S(=O)(=O)Nc1cc(C(F)(F)F)cc(C(F)(F)F)c1`, 78% (active).

For `CCCCn1c(SCC(=O)N2CCN(c3ccccc3)CC2)nc2ccsc2c1=O`, the inhibition is 28.9%. Under `COc1ccccc1N1CCN(c2nc(C)nc3c2oc2ccccc23)CC1` stands 68.6% (active); under `O=C(Nc1nnc(-c2ccccc2Cl)o1)c1ccc(S(=O)(=O)N2CCCCCC2)cc1`, 93.9% (active); under `NC(=S)N/N=C\c1c(OCc2ccccc2Cl)ccc2ccccc12`, 66% (active).
